Reference: PubChem BioAssay (NCI)
About 83,000 compounds went through this panel and 20% of them were active in at least one assay; those are over-represented in the sample as a whole.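 96-well plates, one dose, 48 hours. Percent growth reported; active if below 10.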 Unmarked numbers belong to inactive results. Activity calls are given as the source filed them.

How the values were obtained:
Assay in all cases: NCI-60 one-dose screen, 48 h (100 = growth as untreated, 0 = no growth, -100 = all killed)
Conditions in all cases: 10 µM unless noted
NCI-H23 lung = tested on: NCI-H23 lung
NCI-H226 lung = tested on: NCI-H226 lung
NCI-H322M lung = tested on: NCI-H322M lung
HOP-62 NSCLC = tested on: HOP-62 NSCLC
NCI-H460 lung = tested on: NCI-H460 lung
HOP-92 NSCLC = tested on: HOP-92 NSCLC
NCI-H522 lung = tested on: NCI-H522 lung
A549/ATCC NSCLC = tested on: A549/ATCC NSCLC
786-0 renal = tested on: 786-0 renal
COLO 205 colon = tested on: COLO 205 colon
DU-145 prostate = tested on: DU-145 prostate
K-562 leukemia = tested on: K-562 leukemia
MALME-3M melanoma = tested on: MALME-3M melanoma
MDA-MB-231 breast = tested on: MDA-MB-231 breast
RXF 393 renal = tested on: RXF 393 renal
SF-268 CNS = tested on: SF-268 CNS
SF-295 CNS = tested on: SF-295 CNS
SF-539 CNS = tested on: SF-539 CNS
UACC-257 melanoma = tested on: UACC-257 melanoma
M14 melanoma = tested on: M14 melanoma

Structure (SMILES)	growth (NCI-H23 lung)	growth (NCI-H226 lung)	growth (NCI-H322M lung)	growth (HOP-62 NSCLC)	growth (NCI-H460 lung)	growth (HOP-92 NSCLC)	growth (NCI-H522 lung)	growth (A549/ATCC NSCLC)	growth (786-0 renal)	growth (COLO 205 colon)	growth (DU-145 prostate)	growth (K-562 leukemia)	growth (MALME-3M melanoma)	growth (MDA-MB-231 breast)	growth (RXF 393 renal)	growth (SF-268 CNS)	growth (SF-295 CNS)	growth (SF-539 CNS)	growth (UACC-257 melanoma)	growth (M14 melanoma)
O=S(=O)(NCCCNc1nccc(-c2c(-c3ccc(F)c(O)c3)nc3occn23)n1)c1ccccc1	84.1%	115%	98.5%	102%	75.7%	71%	75.6%	88.1%	123%	48.6%	90.5%	56.8%	-0.289% (active)	57.7%	70.9%	97.3%	104%	105%	29.1%	17.2%
CC(C)CCC[C@@H](C)[C@H]1CC[C@H]2[C@@H]3CC=C4C[C@@H](C(C(=O)O)C(=O)O)CC[C@]4(C)[C@H]3CC[C@]12C	-48% (active)	-62.9% (active)	-0.312% (active)	-54.8% (active)	-71.5% (active)	8.17% (active)	-28.7% (active)	-51.7% (active)	-58.6% (active)	-91.1% (active)	-83.5% (active)	-48.3% (active)	-43% (active)	-28.2% (active)	-49.8% (active)	-24.6% (active)	-61.2% (active)	-27.3% (active)	-49.8% (active)	-72.9% (active)
COc1ccc(Cc2cc(-c3ccccc3)nn(Cc3ccccc3)c2=O)cc1OC	39.4%	52%	82.4%	69.1%	33.9%	28%	37%	20%	35.8%	9.24% (active)	73.8%	22.2%	23.4%	43.6%	42.4%	57%	28.8%	63.4%	34.4%	38%
O=[N+]([O-])/C(=C/C=C/c1ccccc1)c1ccccc1	75.5%	87.8%	100%	35.9%	70.7%	-8.76% (active)	19.8%	72.6%	-7.75% (active)	23.2%	26%	24.4%	96.1%	61.7%	35.4%	35.3%	91.5%	36.8%	77%	37.8%
CCOC(=O)c1cc(C(=O)c2cc(OC)c(OC)c(OC)c2)n2ccc(-c3ccncc3)cc12	94.8%	95.9%	106%	90.1%	97.4%	65.8%	68.7%	80%	90.2%	103%	103%	98.7%	87.5%	70.2%	95.3%	96.4%	113%	93.9%	80.8%	101%
COC(=O)c1ccc2c(c1)C(=O)c1c-2n(CCCN)c(=O)c2cc([N+](=O)[O-])ccc12	-53.8% (active)	-73.4% (active)	-84.3% (active)	-93.2% (active)	-100% (active)	-88.1% (active)	-78.2% (active)	-94% (active)	-98.5% (active)	-100% (active)	-100% (active)	-100% (active)	-96.9% (active)	-100% (active)	-87.5% (active)	-87.2% (active)	-77.4% (active)	-94.2% (active)	-96.1% (active)	-100% (active)
Fc1ccc(Nc2nc3nonc3nc2Nc2ccc(I)cc2)cc1	-19.5% (active)	-17.5% (active)	1.66% (active)	-23.7% (active)	2.95% (active)	-25.9% (active)	-20.2% (active)	2.73% (active)	-11.1% (active)	-64.4% (active)	23%	6.8% (active)	-25.6% (active)	-23.5% (active)	-10.2% (active)	22%	-43.6% (active)	7.05% (active)	-24.5% (active)	-3.95% (active)
